Source: a collection of fitness landscapes (doi:10.1016/j.celrep.2020.107928)
In all, about 81,000 sequences were measured (“one-hybrid fitness for binding NBS DNA”: median about -0.1, highest 2% from about 0.36 on). The sample holds the highest values, similar sequences and a random draw of the others, so the mix is not that of the screen.

B1: Caulobacter ParB omega fusion; a variant is named by its letters at X, in order, B8GW30 (parent)
chain: MESVVVGEPGMSEGRRGLGRGLSALLGEVDAAPAQAPGEQLGGSREAPIEILQRNPDQPRRTFREEDLEDLSNSIREKGVLQPILVRPSPDTAGEYQIVAGERAWRAAQRAGLKTVPIMVRELDDLAVLEIGIIENVQRADLNVLEEALSYKVLMEKFERTQENIAQTIGKSXSHVANXMRLLXLPDEVQSYLVSGELTAXHARAIAAAADPVALAKQIIEGGLSVRETEALARKAPNLSAGKSKGGRPPRVKDTDTQALESDLSSVLGLDVSIDHRGSTGTLTITYATLEQLDDLCNRLTRGI

Variants of: B1
Assay: one-hybrid fitness for binding NBS DNA (the Noc-binding site; scaled: cognate 1, non-cognate 0); higher = stronger binding
Details: with NBS DNA site
Procedure, shortened: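 The reporter was HIS3, with the binding site 19 bp from the promoter, in E. coli USO used for bacterial one-hybrid selection of Caulobacter ParB libraries with four specificity codons randomised. Growth was on M9 lacking histidine, with 0.1 mM IPTG and 5 mM 3-AT, for 48 hours at 37°C. Illumina sequencing covered plasmids before and after selection; three replicate libraries were pooled and variants with under 10 reads dropped. A fitness score is the log change in variant-to-wild-type read ratio, rescaled to the cognate and non-cognate references.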

Variant	one-hybrid fitness for binding NBS DNA
QSHW	≤ 0.2
AERM	≤ 0.2
QSMN	≤ 0.2
QAMR	0.45
QTMR	0.656
QTMC	≤ 0.2
EMMN	≤ 0.2
QAMH	0.219
QTMY	0.232
QSMR	0.456
EMMK	0.405
QAMN	≤ 0.2
EMMS	≤ 0.2
QSMH	≤ 0.2
LIRV	≤ 0.2
RMDQ	≤ 0.2
VSTS	≤ 0.2
CNRT	≤ 0.2
IWRR	≤ 0.2
PMRP	≤ 0.2
TVTG	≤ 0.2
HFAM	≤ 0.2
DPVR	≤ 0.2
CHNI	≤ 0.2
QCMR	0.589

Variant	one-hybrid fitness for binding NBS DNA
QKMK	≤ 0.2
QPMR	≤ 0.2
QKMR	0.51
QRMF	0.25
QRMR	0.971
QRMM	0.334
QMMR	0.523
QKMC	≤ 0.2
QMML	≤ 0.2
QIMR	0.348
QMMD	≤ 0.2
TRYK	≤ 0.2
DMET	≤ 0.2
PFSA	≤ 0.2
KETI	≤ 0.2
TMKT	≤ 0.2
FTAV	≤ 0.2
TYAQ	≤ 0.2
DFDS	≤ 0.2
QHMH	≤ 0.2
QHMD	≤ 0.2
QLMP	≤ 0.2
QLMR	0.437
QLMD	≤ 0.2
QHMR	0.512

Variant	one-hybrid fitness for binding NBS DNA
PNHV	≤ 0.2
LLMW	≤ 0.2
LSGP	≤ 0.2
QMTN	≤ 0.2
QITR	0.417
QATR	0.507
QMTP	≤ 0.2
QATP	≤ 0.2
QITH	≤ 0.2
QVTD	≤ 0.2
QVTS	0.257
QVTR	0.38
QMTR	0.568
QATN	≤ 0.2
QITP	≤ 0.2
AEVC	≤ 0.2
LDTD	≤ 0.2
DQQR	≤ 0.2
PSGT	≤ 0.2
DSIE	≤ 0.2
WSFT	≤ 0.2
GPRS	≤ 0.2
PFKM	≤ 0.2
QQPY	≤ 0.2
QTTR	0.794

Variant	one-hybrid fitness for binding NBS DNA
QTTF	≤ 0.2
QKTH	0.241
QKTR	0.646
QSTD	≤ 0.2
QTTQ	0.242
QHTD	≤ 0.2
QHTR	0.527
QSTR	0.531
QHTH	≤ 0.2
QSTP	≤ 0.2
QKTK	≤ 0.2
HRSV	≤ 0.2
ENSS	≤ 0.2
DMPS	≤ 0.2
GDPL	≤ 0.2
ACNS	≤ 0.2
TMDS	≤ 0.2
PAFY	≤ 0.2
QPEV	≤ 0.2
IHVS	≤ 0.2
GGTE	≤ 0.2
HVRY	≤ 0.2
QPTR	≤ 0.2
DRTR	≤ 0.2
QNTR	0.223

Variant	one-hybrid fitness for binding NBS DNA
QRTR	1.01
QLTR	0.487
QLTN	≤ 0.2
QLTD	≤ 0.2
QCTR	0.637
NRTR	≤ 0.2
PNSR	≤ 0.2
QDFN	≤ 0.2
VVTR	≤ 0.2
ASAC	≤ 0.2
AKMS	≤ 0.2
VYSF	≤ 0.2
GLYG	≤ 0.2
HCDP	≤ 0.2
RLYR	0.385
RLSC	≤ 0.2
RLGN	≤ 0.2
RLGR	0.443
RLWR	0.248
RLDR	≤ 0.2
RLGH	≤ 0.2
RLPR	≤ 0.2
RLSK	≤ 0.2
RLSR	0.43
RLNN	≤ 0.2

Variant	one-hybrid fitness for binding NBS DNA
RLNR	0.526
PRNP	≤ 0.2
HRFS	≤ 0.2
YKLT	≤ 0.2
CNVC	≤ 0.2
CNLW	≤ 0.2
RLQR	0.43
RLHR	0.491
RLLR	0.32
RLCR	0.412
RLCS	0.334
RLQY	≤ 0.2
RLCN	≤ 0.2
RLRR	0.673
RLQQ	≤ 0.2
RLIR	0.21
RLHM	≤ 0.2
RLHD	≤ 0.2
HQQG	≤ 0.2
GCLR	≤ 0.2
YYLT	≤ 0.2
TQHV	≤ 0.2
RMVQ	≤ 0.2
WTKW	≤ 0.2
SRPI	≤ 0.2

Variant	one-hybrid fitness for binding NBS DNA
QRYF	0.227
QTDF	≤ 0.2
QRRF	0.418
QRDF	≤ 0.2
QCRF	0.423
QPRF	≤ 0.2
QSRF	0.265
QTYF	≤ 0.2
QTRF	0.446
NNNK	≤ 0.2
WGNT	≤ 0.2
AIMG	≤ 0.2
NWSC	≤ 0.2
HMTV	≤ 0.2
SYSV	≤ 0.2
RSDA	≤ 0.2
RRNA	0.679
RCDA	≤ 0.2
RRDA	0.463
RCNA	0.298
RPNA	≤ 0.2
VHDS	≤ 0.2
RQYA	≤ 0.2
PMCY	≤ 0.2
RHCH	≤ 0.2

Variant	one-hybrid fitness for binding NBS DNA
RICH	≤ 0.2
RSCN	≤ 0.2
RHCR	0.37
RFCR	≤ 0.2
RSCR	0.38
RICN	≤ 0.2
RPCR	≤ 0.2
RHCP	≤ 0.2
RCCR	0.45
RICR	0.369
RSCH	≤ 0.2
TYVA	≤ 0.2
SMNL	≤ 0.2
VKSS	≤ 0.2
NEES	≤ 0.2
WCYR	≤ 0.2
AMGT	≤ 0.2
RKCR	0.552
RKCD	≤ 0.2
RKCH	≤ 0.2
